# Results as given in PubChem BioAssay (NCI).
# This is part of a sample that, as a whole, favours compounds with a hit. Of some 83,000 tested, about 20% had one in any assay.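 Cell lines were cultured in 96-well plates, exposed to a single compound concentration, and assessed for percent growth 48 hours later.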 Active and inactive are the calls of the source. How the source made its calls: active means growth percent below 10; inactive means the rest.
# Tested on: HL-60(TB) leukemia
# Assay: NCI-60 one-dose screen, 48 h (100 = growth as untreated, 0 = no growth, -100 = all killed)
# Conditions: 10 µM unless noted
row,Compound,growth
1,O=C(Nc1ccc(Br)cc1F)c1cc(Br)ccc1O,-23.7% (active)
2,COc1ccc2c(c1)c(-c1nc(-c3cn(C)c4ncccc34)cs1)cn2CCCN1CCCCC1,4.1% (active)
3,Nc1ncnc2c1c(-c1cccc(OCc3ccccc3)c1)cn2C1CC(CN2CCC2)C1 (stereo not given),-51.5% (active)
4,Cn1c(=O)c2c(ncn2CC(=O)Nc2ccc(S(N)(=O)=O)cc2)n(C)c1=O,94.2% (inactive)
5,CCOC1Oc2ccccc2C(=O)/C1=N/c1nccs1 (stereo not given),106% (inactive)
6,O=C(CCN1CCCC1)c1ccc([N+](=O)[O-])cc1,-21.1% (active)
7,N[C@@H](Cc1ccccc1)[C@@H](O)C(=O)NCc1ccc(F)cc1,101% (inactive)
8,O=S(=O)(Nc1ccc(I)cc1F)c1ccc(-c2cnc(C3CC3)o2)cc1,17.1% (inactive)
9,COC(=O)c1c[n+]([O-])ccc1OC,106% (inactive)
10,CC(=O)OC[C@]12CC[C@@H](C(=O)CBr)[C@@H]1[C@H]1CC[C@@H]3[C@@]4(C)CCCNC(C)(C)[C@@H]4CC[C@@]3(C)[C@]1(C)CC2,-18% [100 µM] (active)
11,S=c1nn[nH]c2ccccc12,105% (inactive)
12,COc1cc(Nc2ncccc2C(=O)Nc2nc3ccc(F)cc3s2)cc(OC)c1OC,136% (inactive)
13,O=S(=O)(c1cc(Cl)ccc1O)c1cc(Cl)ccc1O,74.2% (inactive)
14,CCN(CC)CCOc1cccc2c1C(=O)c1ccccc1C2=O,93.3% (inactive)
15,N/N=C(/Cc1ccccc1)NNC(N)=S,97.8% (inactive)
16,CCCCOc1nc2cc(Cl)ccc2cc1/C=C/c1cc(/C=C/c2cc3ccc(Cl)cc3nc2OCCCC)n(-c2ccccc2)n1,77.8% (inactive)
17,S=C=NP1(N=C=S)=NP(N=C=S)(N=C=S)=NP(N=C=S)(N=C=S)=NP(N=C=S)(N=C=S)=N1 (stereo not given),60.7% (inactive)
18,CCS(=O)(=O)c1ncnc2nc[nH]c12,101% (inactive)
19,CCCc1cc2cc(-n3nc(C)c4c3CC(C)(C)CC4=O)cc(NC3CCSCC3)c2c(=O)[nH]1,49.4% (inactive)
20,CCCCC(CCc1ccccn1)C(=O)c1ccccc1 (stereo not given),110% (inactive)

row,Compound,growth
1,CC(=O)c1ccc(-n2cc(CN3CCN(c4cc5c(cc4F)c(=O)c(C(=O)O)cn5C4CC4)CC3)nn2)cc1,99% (inactive)
2,Cc1ccc(C)c2c1CCC2=O,134% (inactive)
3,CCOC(=O)c1cc(C(=O)c2cc(OC)c(OC)c(OC)c2)n2c1ccc1ccccc12,-12.9% (active)
4,COC(=O)Cn1c2c(c3c(OC)cccc31)C(=O)c1ccccc1-2,75.6% (inactive)
5,c1ccc(CP(Cc2ccccc2)c2ccccc2)cc1,84.2% (inactive)
6,COc1ccc(Cn2c(C(N)=O)cc3c2-c2nc(N)ncc2CCC3)cc1,121% (inactive)
7,O=C1COCCN1c1ccc(NCc2cn(Cc3cccc4ccccc34)c3ccccc23)cc1,96.4% (inactive)
8,Cn1ccc(Nc2nccc(Oc3ccc(C(=O)Nc4cccc(F)c4)c(Cl)c3)n2)c1,95.4% (inactive)
9,C1CCC(N2CN3c4nonc4N4CN(C5CCCCC5)CN5c6nonc6N(C2)C3C45)CC1 (stereo not given),100% (inactive)
10,Nc1cc(O)cc(O)c1,98.6% (inactive)
11,CC(C)C(C(=O)CCN(C)C)c1ccc(Cl)cc1 (stereo not given),81.4% (inactive)
12,CN(C)CCCN(CCC1CCCCC1)CCC1CCCCC1,30.1% (inactive)
13,O=C(Oc1ccc2c(c1)sc1nc(-c3ccccc3)[nH]c(=O)c12)C(F)(F)F,2.56% (active)
14,COc1ccc([C@@H]2[C@@H](Oc3ccccc3)C(=O)N2c2cc(OC)c(OC)c(OC)c2)cc1F,-53.9% (active)
15,CCn1cc(C(=O)O)c(=O)c2cc(F)c(N3CCN(CC(=O)Nc4ccc(/C(C)=N/OC)cc4)CC3)cc21,90.9% (inactive)
16,O=C1C[C@H](N2C(=O)c3ccccc3S2(=O)=O)C2CO[C@@H]1O2,106% (inactive)
17,CS(=O)(=O)c1ccc(Cl)c([N+](=O)[O-])c1,14% (inactive)
18,O=C(NCCNc1nccc(-c2c(-c3cccc(O)c3)nc3sccn23)n1)Nc1cc(C(F)(F)F)cc(C(F)(F)F)c1,97.3% (inactive)
19,CC1=C(/C=C/C(C)=C/C=C(C(=O)O)\C(C)=C\C(=O)O)C(C)(C)CCC1,85.3% (inactive)
20,CCOC(=O)[C@@H](Cc1ccccc1)NC(=O)c1[nH]c2ccc(Cl)cc2c(=O)c1C,104% (inactive)
